Inconclusive results are not listed. A call without a number means that no potency is given here. Active and inactive are the calls of the source. Calls follow the shape of the dose curve; as a rule, active = well fitted curve in the direction sought with a large enough effect; inconclusive = small, poorly fitted or top-dose-only effect, or another doubt; inactive = no such curve, though single readings can be large; an effect the other way counts as inactive or inconclusive.
Experiments:
[1] = Quantitative High-Throughput drug screen in 47 multiple myeloma cell lines against the NCATS MIPE library collection: KMS12PE_JCRB cell viability assay (AID 1918972); also: nearly all actives have a fitted effect of over 30% in size; also: potency is read from the fitted curve at half-maximal effect
Method in brief: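 qHTS of the MIPE 4.0 collection: 500 myeloma cells/well, 48 h drug exposure at 37C in 5% CO2, then CellTiter-Glo for 5 min at room temperature before luminescence reading.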

[2] = Quantitative High-Throughput drug screen in 47 multiple myeloma cell lines against the NCATS MIPE library collection: KMS20_JCRB cell viability assay (AID 1918973); also: nearly all actives have a fitted effect of over 45% in size
Method in brief: (§1)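 Relative luminescence from CellTiter-Glo served as the viability signal, referenced to DMSO-treated (100%) and cell-free medium (0%) controls. Treatment lasted 48 hours at 37C with 500 cells per well.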

[3] = Quantitative High-Throughput drug screen in 47 multiple myeloma cell lines against the NCATS MIPE library collection: KMS21BM_JCRB cell viability assay (AID 1918974); settings: ATP luminescence, 48 h; viability: at 45.8 µM (top of the series) unless noted; also: potency is read from the fitted curve at half-maximal effect
Method in brief: as §1

[4] = Quantitative High-Throughput drug screen in 47 multiple myeloma cell lines against the NCATS MIPE library collection: KMS26_JCRB cell viability assay (AID 1918975); also: nearly all actives have a fitted effect of over 45% in size; also: potency is read from the fitted curve at half-maximal effect
Method in brief: (§2)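 Myeloma cell lines, 500 cells per well, exposed to MIPE 4.0 library compounds for 48 h at 37C, 5% CO2. Viability from ATP by CellTiter-Glo luminescence; normalised to DMSO (100%) and media-only (0%) wells.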

[5] = Quantitative High-Throughput drug screen in 47 multiple myeloma cell lines against the NCATS MIPE library collection: NCIH929_DSMZ cell viability assay (AID 1918978); also: nearly all actives have a fitted effect of over 35% in size; also: potency is read from the fitted curve at half-maximal effect
Method in brief: (§3)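 Viability after 48 h drug exposure was measured as ATP-dependent luminescence. Cells, 500 per well, sat at 37 °C under 5% CO2; DMSO wells set 100%, media-only wells 0%.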

[6] = Quantitative High-Throughput drug screen in 47 multiple myeloma cell lines against the NCATS MIPE library collection: MM1S_ATCC cell viability assay (AID 1918980); also: nearly all actives have a fitted effect of over 45% in size; also: potency is read from the fitted curve at half-maximal effect
Method in brief: as §3

[7] = Quantitative High-Throughput drug screen in 47 multiple myeloma cell lines against the NCATS MIPE library collection: OCIMY1_PLB cell viability assay (AID 1918979); also: nearly all actives have a fitted effect of over 35% in size
Method in brief: as §3

[8] = Quantitative High-Throughput drug screen in 47 multiple myeloma cell lines against the NCATS MIPE library collection: KMS12BM_JCRB cell viability assay (AID 1918971); also: nearly all actives have a fitted effect of over 35% in size; also: potency is read from the fitted curve at half-maximal effect
Method in brief: as §2

[9] = Quantitative High-Throughput drug screen in 47 multiple myeloma cell lines against the NCATS MIPE library collection: MOLP8_DSMZ cell viability assay (AID 1918977); also: nearly all actives have a fitted effect of over 45% in size
Method in brief: as §3

[10] = Quantitative High-Throughput drug screen in 47 multiple myeloma cell lines against the NCATS MIPE library collection: MMM1_PLB cell viability assay (AID 1918976); also: potency is read from the fitted curve at half-maximal effect; nearly all actives have a fitted effect of over 35% in size
Method in brief: as §3

Q: What does the source list for `COC1CCC(N(C(=O)C2CCC(C)CC2)c2cc(C3=CCCCC3)sc2C(=O)O)CC1` (stereo not drawn)?
A: Potency [1]: inactive; Potency [2]: inactive; Potency [3]: inactive; Potency [4]: inactive; Potency [5]: 23.5 µM (active); Potency [6]: inactive

Q: What does the source list for `Cn1c(N2CCCCS2(=O)=O)nc(C(=O)NCc2ccc(F)cc2)c(O)c1=O`?
A: Potency [1]: 20.9 µM (active); Potency [2]: inactive; Potency [7]: inactive; Potency [6]: inactive

Q: Which results are given for `COc1ccc2c(Oc3ccc(NC(=O)c4c(C)n(CC(C)(C)O)n(-c5ccccc5)c4=O)cc3F)ccnc2c1`?
A: Potency [8]: 33.2 µM (active); Potency [4]: inactive; Potency [5]: 20.9 µM (active)

Q: Which results are given for `CC(C)(Cc1ccc2ccccc2c1)NC[C@@H](O)COc1cccc(Cl)c1C#N`?
A: Potency [8]: inactive; Potency [4]: inactive; Potency [5]: inactive; Potency [7]: inactive; Potency [6]: 16.6 µM (active)

Q: For `NS(=O)(=O)c1ccc(NC2=CC(=O)c3ccccc3C2=O)cc1`, which Potency [8] is on record?
A: inactive

Q: And the Potency [4]?
A: 3.72 µM (active)

Q: And the Potency [9]?
A: inactive

Q: And the Potency [7]?
A: inactive

Q: Which Potency [1] does the source give for `OC[C@H]1O[C@@H](n2cnc3c2NC=NC[C@@H]3O)C[C@H]1O` here?
A: inactive

Q: And the Potency [3]?
A: 0.0042 µM (active)

Q: And the Potency [4]?
A: inactive

Q: What about the Potency [10] of the same compound?
A: 20.9 µM (active)

Q: What about the Potency [9] of the same compound?
A: inactive

Q: And the Potency [5]?
A: 26.4 µM (active)

Q: What about the Potency [7] of the same compound?
A: inactive

Q: Which Potency [8] does the source give for `O=C(Nc1cc(Cl)cc2c1[nH]c1cnccc12)c1cccnc1` here?
A: 18.7 µM (active)

Q: And the Potency [4]?
A: 18.7 µM (active)

Q: What about the Potency [10] of the same compound?
A: 11.8 µM (active)

Q: And the Potency [5]?
A: 1.87 µM (active)

Q: What about the Potency [7] of the same compound?
A: inactive

Q: And the Potency [6]?
A: 11.8 µM (active)

Q: What does the source list for `O=c1cc(-c2ccc(O)cc2)oc2cc(O)cc(O)c12`?
A: Potency [8]: 13.2 µM (active); Potency [10]: 18.7 µM (active); Potency [5]: 6.62 µM (active); Potency [6]: 8.33 µM (active)

Q: With `Cn1cc(C=C2C(=O)Nc3cccnc32)c2ccccc21` as the compound, how does the Potency [8] read?
A: inactive

Q: What about the Potency [4] of the same compound?
A: inactive

Q: And the Potency [9]?
A: inactive

Q: And the Potency [7]?
A: inactive

Source: PubChem BioAssay (NCATS)
